# Source: the supplement of paper PMC4466140
# Experiments:
# Test in all cases: SPOT peptide array binding signal intensity (averaged, normalized) (arbitrary units (background-subtracted, floor 0; scale differs between SH3 domains)); higher = stronger binding of the SH3 domain to the peptide
# [1] = target: ScBbc1
# Summary of the method: (§1)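 E. coli BL21(DE3) was used to express GST-fused SH3 domains from four yeast species, which were then purified on glutathione Sepharose. These were incubated at 10 μg/ml in TBS-based blocking buffer overnight at 4°C on cellulose membranes carrying synthetic 15-mer peptides, in which cysteines were replaced by serines. Binding signal is the replicate average of normalized, background-subtracted spot intensity, in arbitrary units that differ between domains.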
# [2] = target: ScBem1-D1
# Summary of the method: as §1
# [3] = target: ScBzz1-D1
# Summary of the method: as §1
# [4] = target: ScBzz1-D2
# Summary of the method: as §1
# [5] = target: ScCyk3
# Summary of the method: as §1
# [6] = target: ScFus1
# Summary of the method: as §1
# [7] = target: ScHof1
# Summary of the method: as §1
# [8] = target: ScHse1
# Summary of the method: as §1
# [9] = target: ScLsb1
# Summary of the method: as §1
# [10] = target: ScLsb2
# Summary of the method: as §1
# [11] = target: ScLsb3
# Summary of the method: as §1
# [12] = target: ScLsb4
# Summary of the method: as §1
# [13] = target: ScMyo3
# Summary of the method: as §1
# [14] = target: ScMyo5
# Summary of the method: as §1
# [15] = target: ScNbp2
# Summary of the method: as §1
# [16] = target: ScPex13
# Summary of the method: as §1
# [17] = target: ScRvs167
# Summary of the method: as §1
# [18] = target: ScSho1
# Summary of the method: as §1
# [19] = target: ScSla1-D1-D2
# Summary of the method: as §1
# [20] = target: ScSla1-D3
# Summary of the method: as §1
# [21] = target: SpAbp1-D1
# Summary of the method: as §1
# [22] = target: SpBbc1
# Summary of the method: as §1
# [23] = target: SpBzz1-D1
# Summary of the method: as §1
# [24] = target: SpBzz1-D2
# Summary of the method: as §1
# [25] = target: SpCyk3
# Summary of the method: as §1
# [26] = target: SpHof1
# Summary of the method: as §1
# [27] = target: SpHof1-2
# Summary of the method: as §1
# [28] = target: SpHof1-3
# Summary of the method: as §1
# [29] = target: SpHse1
# Summary of the method: as §1
# [30] = target: SpLsb1
# Summary of the method: as §1
# [31] = target: SpLsb4
# Summary of the method: as §1
# [32] = target: SpMyo1
# Summary of the method: as §1
# [33] = target: SpNbp2
# Summary of the method: as §1
# [34] = target: SpPex13
# Summary of the method: as §1
# [35] = target: SpRvs167
# Summary of the method: as §1
# [36] = target: SpSla1-D1-D2
# Summary of the method: as §1
# [37] = target: SpSla1-D3
# Summary of the method: as §1
binder,measurement,setting,value
LLLLFVPDSPYDPAI,SPOT peptide array binding signal intensity,[1],0.25
same,SPOT peptide array binding signal intensity,[2],7
same,SPOT peptide array binding signal intensity,[3],31
same,SPOT peptide array binding signal intensity,[4],7
same,SPOT peptide array binding signal intensity,[5],37
same,SPOT peptide array binding signal intensity,[6],1060
same,SPOT peptide array binding signal intensity,[7],2.25
same,SPOT peptide array binding signal intensity,[8],662
same,SPOT peptide array binding signal intensity,[9],≤ 0
same,SPOT peptide array binding signal intensity,[10],≤ 0
same,SPOT peptide array binding signal intensity,[11],≤ 0
same,SPOT peptide array binding signal intensity,[12],1
same,SPOT peptide array binding signal intensity,[13],≤ 0
same,SPOT peptide array binding signal intensity,[14],≤ 0
same,SPOT peptide array binding signal intensity,[15],74
same,SPOT peptide array binding signal intensity,[16],0.25
same,SPOT peptide array binding signal intensity,[17],0.333
same,SPOT peptide array binding signal intensity,[18],1530
same,SPOT peptide array binding signal intensity,[19],≤ 0
same,SPOT peptide array binding signal intensity,[20],27.5
same,SPOT peptide array binding signal intensity,[21],1
same,SPOT peptide array binding signal intensity,[22],≤ 0
same,SPOT peptide array binding signal intensity,[23],26
same,SPOT peptide array binding signal intensity,[24],1.5
same,SPOT peptide array binding signal intensity,[25],25
same,SPOT peptide array binding signal intensity,[26],6.25
same,SPOT peptide array binding signal intensity,[27],5.5
same,SPOT peptide array binding signal intensity,[28],85.5
same,SPOT peptide array binding signal intensity,[29],1440
same,SPOT peptide array binding signal intensity,[30],≤ 0
same,SPOT peptide array binding signal intensity,[31],2
same,SPOT peptide array binding signal intensity,[32],3
same,SPOT peptide array binding signal intensity,[33],195
same,SPOT peptide array binding signal intensity,[34],20
same,SPOT peptide array binding signal intensity,[35],≤ 0
same,SPOT peptide array binding signal intensity,[36],3
same,SPOT peptide array binding signal intensity,[37],1
